Drawing on PubChem BioAssay AID463173 (ICCB-Longwood Screening Facility, Harvard Medical School, 2010), this text covers survival for 59 molecules.

Structures are written as SMILES. Among all 52,000 compounds or so, about 1,700 (3.3%) were called active. Shown is part of a subset that was picked to be rich in actives. Unmarked numbers belong to inactive results. No stated cut-off is given here; in the data, active means survival mostly below about 52% (no sharp cut-off); inactive means mostly above about 56%.

In this test the test system is Wild type. The experiment in a line: S. aureus survival, RN4220 and DeltatarO strains – OD600, teichoic acid synthesis inhibitors, primary screen (AID 463173). Particulars: S. aureus RN4220 wild type/DeltatarO growth, OD600, 18 h, stronger effect = lower value, screened at 18.75 µg/mL (by protocol).
With `CCOC(=O)c1oc2c(c1C)-c1nn(Cc3ccc(Cl)cc3)cc1CC2`, the survival is 2% (active).

`CCCN(C(=O)c1c(C)oc2ncn(CC(C)C)c(=O)c12)c1ccccc1C`: the survival is 59%.

As to `CCCCn1cc(S(=O)(=O)c2cc(C)ccc2C)c(=O)c2cc(F)c(F)cc21`, the survival was 83%.

Consider `CCOC(=O)n1c(SCC)nc2ccccc21`, for which the survival was 104%.

Consider `O=S(=O)(c1cccc(Cl)c1)c1nnn2c1nc(NCc1ccc3c(c1)OCO3)c1sccc12`, for which the survival is 80%.

As for `COc1ccc2c(c1)c1c(c(=O)n(-c3ccc(C)cc3)c(=O)n1CC(=O)NCc1ccc(C)cc1)n2C`, the survival is 70%.

As to `Cc1ccc(C)c(NC(=O)CN2C(=O)C(C)(C)c3ccccc32)c1`, the survival was 76%.

On to `COc1ccc(-c2cc(C(=O)Oc3ccc(C)c(C)c3)c3ccccc3n2)cc1`, for which the survival is 30%.

Regarding `COc1ccc2c(c1)Cc1sc(NC(=O)c3cccc(C)c3)nc1-2`, the survival was 7% (active).

As for `CCOC(=O)CSc1nc2c([nH]c3ccccc32)c(=O)n1-c1ccc(OCC)cc1`, the survival was 80%.

As to `COc1ccc(CNC(=O)c2cc(Nc3ccc(C)cc3C)nc3ccccc23)cc1`, the survival is 91%.

On to `O=C(Nc1c(C(=O)N2CCN(c3ccc(F)cc3)CC2)oc2ccccc12)c1ccco1`, for which the survival was 88%.

For `COc1ccc(N2CC(NC(=O)/C=C\c3ccccc3)CC2=O)cc1` (centres undefined), the survival was 101%.

Turning to `CC1CCc2onc(C(=O)N3CCN(c4cccc(C(F)(F)F)c4)CC3)c2C1` (centres undefined), the survival was 10% (active).

Turning to `CCOc1cccc(CNc2ccc(O)cc2)c1OCc1ccccc1Cl`, the survival is 54%.

On to `Cc1ccc(C)c(NC(=O)NCc2ccc3c(c2)CCN3C(=O)c2ccccc2)c1`, for which the survival was 66%.

`O=C(CCS(=O)(=O)c1ccc(Br)cc1)Nc1ccc(F)cc1F`: the survival was 53%.

For `O=C(NCC1CCCO1)c1ccc(NC(=O)c2ncn[nH]2)cc1` (centres undefined), the survival was 98%.

Take `COc1cccc(CSc2nnc(-c3ccc(F)cc3)o2)c1`: the survival is 113%.

As for `COc1ccc(OCC(O)Cn2c(C(C)C)nc3ccccc32)cc1` (centres undefined), the survival is 107%.

With `Cc1ccc(S(=O)(=O)c2c(O)cc(C)c(NS(=O)(=O)c3ccc(Br)cc3)c2C)cc1`, the survival was -1% (active).

On to `CCCn1cnc2cc(NCc3ccccc3OCC)ccc21`, for which the survival is 61%.

In the case of `Cc1ccccc1-c1ccnc2c(-c3ccc(F)cc3)c(C)nn12`, the survival is -13% (active).

For the molecule `CCCc1nc2ccccc2c(NC(=O)CN(CC)CC)c1CC`, the survival is 103%.

Consider `CCN(CC)CC(=O)Nc1nc2ccc(OC)cc2s1`, for which the survival is 103%.

With `CC(=O)c1cccc(NC(=O)CCCSc2nc(-c3ccco3)cc(C(F)(F)F)n2)c1`, the survival is 52%.

On to `Cc1cccc(NC(=O)c2c(NC(=O)c3ccccc3)sc3c2CCCC3)c1`, for which the survival is 82%.

As for `COc1cc2ncc(C(=O)c3ccc(C)cc3)c(N3CCCCC3)c2cc1OC`, the survival was 2% (active).

Take `Cc1nn(-c2ccccc2)c(-n2cccc2)c1C(=O)NCc1ccccc1Cl`: the survival was 1% (active).

Turning to `Cc1ccc(C2c3[nH]c4ccccc4c3CCN2C(=O)c2ccc(N(C)C)cc2)cc1` (centres undefined), the survival is 68%.

In the case of `Cc1ccc(NC(=O)Nc2nnc(N3CCCCC3)s2)c(C)c1`, the survival was 97%.

As to `O=S(=O)(Nc1cccc(-c2ccc(N3CCCCCC3)nn2)c1)c1ccc(F)cc1`, the survival was 55%.

For the molecule `Cc1cccc(NC(=O)CSc2nnc(C)c(=O)[nH]2)c1`, the survival was 101%.

Turning to `CCN(C(=O)C1CCC(CNS(=O)(=O)c2cccc3nsnc23)CC1)c1ccccc1` (centres undefined), the survival is 76%.

Regarding `CCCOc1ccc(C2C(=O)N(C3CCCCC3)CC(=O)N2C2CCCCC2)cc1OC` (centres undefined), the survival is 77%.

On to `Cc1nc2c(C(=O)NCCc3ccccc3)c[nH]n2c(=O)c1Cc1ccc(F)cc1Cl`, for which the survival was -15% (active).

As to `O=C(CCn1ccc2cc(S(=O)(=O)N3CCCC3)ccc21)NCc1ccccc1F`, the survival is 83%.

Consider `Cc1c(C(=O)N2CCCC2)oc2c1-c1nn(CC(=O)NCc3cccc(F)c3)cc1CC2`, for which the survival is 85%.

For `COc1ccc(CCNC(=O)CCSCc2ccccc2Cl)cc1OC`, the survival is 88%.

On to `CCCCOc1cccc(C2c3c(oc4ccccc4c3=O)C(=O)N2c2ccccn2)c1` (centres undefined), for which the survival was 68%.

On to `COc1cc(-c2nc(-c3ccc4c(c3)[nH]c(=O)n4C)no2)cc(OC)c1OC`, for which the survival is 83%.

On to `CN(C)c1ccc(Nc2ncnc3sc4c(c23)CCCC4)cc1`, for which the survival was 124%.

For the molecule `Cc1cn(C)c(CC(=O)N2CCN(c3cccc(Cl)c3)CC2)c1C(=O)O`, the survival was 78%.

Consider `COc1ccc(NC(=O)CN2C(=O)c3cccnc3Sc3ccccc32)cc1OC`, for which the survival is 81%.

Consider `CCOc1ccc(-c2nc(CSCC(=O)N3CCN(c4ccc(F)cc4)CC3)c(C)o2)cc1`, for which the survival was 113%.

In the case of `Cc1ccccc1CSc1cn(CCNC(=O)c2cccs2)c2ccccc12`, the survival was 79%.

With `CCCCN(C)CCNC(=O)Cn1ncc2c([nH]c3ccccc32)c1=O`, the survival is 0% (active).

As to `Cc1cccc(N2CCN(c3ncnc4c3cnn4-c3ccc(Cl)cc3)CC2C)c1` (centres undefined), the survival is 83%.

As to `CCOC(=O)c1ccc(Nc2nc3nonc3nc2NCc2ccco2)cc1`, the survival is 35%.

Turning to `CCOC(=O)CC(NC(=O)CCc1c(C)nc2cc(-c3ccccc3)nn2c1C)c1ccc(C)cc1` (centres undefined), the survival is 128%.

As for `Cc1cccc(-c2noc(CN(C(=O)COc3ccc(C(C)C)cc3)C(C)C)n2)c1`, the survival was 3% (active).

In the case of `COc1ccc(-c2nn3c(-c4ccccc4C)nnc3c3ccccc23)cc1`, the survival was -3% (active).

As to `Cc1cc(N2CCC(C)CC2)nc2ccc(NC(=O)/C=C/c3cccc(Cl)c3)cc12`, the survival is 69%.

Consider `CCC(C(=O)Nc1cccc(C#N)c1)n1nc(-c2ccccc2)ccc1=O` (centres undefined), for which the survival was 79%.

As for `CCOc1ccc(NC(=O)CSc2ncc3c(n2)-c2ccccc2N(Cc2ccccc2C)S3(=O)=O)cc1`, the survival was 63%.

On to `CN1C(=O)Cc2cc(S(=O)(=O)CCC(=O)N3CCN(c4cccc(Cl)c4)CC3)ccc21`, for which the survival was 83%.

As for `COc1ccc(-c2nnn3c2nc(NCc2ccc(C)cc2)c2ccccc23)cc1`, the survival was 85%.

With `CCOC(=O)c1c(Nc2ccc(F)cc2)nnc(-c2ccccc2)c1-c1ccccc1`, the survival was 1% (active).

With `O=C(Nc1ccc(Cl)c(C(F)(F)F)c1)C1CCN(S(=O)(=O)c2cccc3nonc23)CC1`, the survival was 90%.
